# “And” between values parts separate entries of the source, which are not always exact repeats. Equal entries are not always repeated. Where two headings read alike, the source gives them in different places.
# What was measured:
# CAMK2D = details: concentration: 1 μM, replicates: in singlicate; n = 1
# CAMK2G = details: concentration: 1 μM, replicates: in singlicate, n = 1
# CAMK4 = details: concentration: 1 μM, replicates: in singlicate; n = 1
# CAMKK1 = details: concentration: 1 μM, replicates: in singlicate; n = 1
# CAMKK2 = details: concentration: 1 μM, replicates: in singlicate; n = 1
# CASK = details: concentration: 1 μM, replicates: in singlicate; n = 1
# CDC2L1 = system: T1, CDC2L1; details: concentration: 1 μM, replicates: in singlicate; n = 1
# T1 construct: gene CDK11B
# CDC2L2 = details: concentration: 1 μM, replicates: in singlicate, n = 1
# CDC2L5 = system: T2, CDC2L5; details: concentration: 1 μM, replicates: in singlicate, n = 1
# T2 construct: gene CDK13
# CDK11 = system: T3, CDK11; details: concentration: 1 μM, replicates: in singlicate, n = 1
# T3 construct: gene CDK19
# CDK2 = details: concentration: 1 μM, replicates: in singlicate; n = 1
# CDK3 = details: concentration: 1 μM, replicates: in singlicate, n = 1
# CDK4-cyclinD1 = details: concentration: 1 μM, replicates: in singlicate; n = 1
# CDK4-cyclinD3 = details: concentration: 1 μM, replicates: in singlicate; n = 1
# CDK4 = details: concentration: 1 μM, replicates: in singlicate, n = 1
# CDK5 = details: concentration: 1 μM, replicates: in singlicate; n = 1
# CDK7 = details: concentration: 1 μM, replicates: in singlicate, n = 1
# CDK8 = details: concentration: 1 μM, replicates: in singlicate, n = 1
# CDK9 = details: concentration: 1 μM, replicates: in singlicate; n = 1
# CDKL1 = details: concentration: 1 μM, replicates: in singlicate, n = 1
# 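Also: KINOMEscan kinase panel screen.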
compound,measurement,setting,value
Fc1ccc(-c2ncn(CCCNCc3ccccc3)c2-c2ccncc2)cc1,%Inh,CAMK2D,0%
same,%Inh,CAMK2G,0%
same,%Inh,CAMK4,4%
same,%Inh,CAMKK1,0%
same,%Inh,CAMKK2,0%
same,%Inh,CASK,27%
same,%Inh,CDC2L1,0%
same,%Inh,CDC2L2,0%
same,%Inh,CDC2L5,18%
same,%Inh,CDK11,0%
same,%Inh,CDK2,0%
same,%Inh,CDK3,7%
same,%Inh,CDK4-cyclinD1,0%
same,%Inh,CDK4-cyclinD3,13%
same,%Inh,CDK4,0%
same,%Inh,CDK5,4%
same,%Inh,CDK7,27%
same,%Inh,CDK8,0%
same,%Inh,CDK9,0%
same,%Inh,CDKL1,0%
Nc1nc(-c2ccccn2)c(-c2ccnc3ccccc23)s1 [GW548057],%Inh,CAMK2D,6%
same,%Inh,CAMK2G,20%
same,%Inh,CAMK4,0%
same,%Inh,CAMKK1,13%
same,%Inh,CAMKK2,21%
same,%Inh,CASK,26%
same,%Inh,CDC2L1,0%
same,%Inh,CDC2L2,11%
same,%Inh,CDC2L5,0%
same,%Inh,CDK11,10%
same,%Inh,CDK2,0%
same,%Inh,CDK3,5%
same,%Inh,CDK4-cyclinD1,49%
same,%Inh,CDK4-cyclinD3,0%
same,%Inh,CDK4,0%
same,%Inh,CDK5,0%
same,%Inh,CDK7,2%
same,%Inh,CDK8,56%
same,%Inh,CDK9,0%
same,%Inh,CDKL1,12%
CC(=O)Nc1n[nH]c2ncc(-c3ccccc3)cc12 [SB-548492],%Inh,CAMK2D,0%
same,%Inh,CAMK2G,17%
same,%Inh,CAMK4,0%
same,%Inh,CAMKK1,0%
same,%Inh,CAMKK2,4%
same,%Inh,CASK,0%
same,%Inh,CDC2L1,0%
same,%Inh,CDC2L2,14%
same,%Inh,CDC2L5,21%
same,%Inh,CDK11,0%
same,%Inh,CDK2,8%
same,%Inh,CDK3,12%
same,%Inh,CDK4-cyclinD1,0%
same,%Inh,CDK4-cyclinD3,1%
same,%Inh,CDK4,25%
same,%Inh,CDK5,11%
same,%Inh,CDK7,17%
same,%Inh,CDK8,0%
same,%Inh,CDK9,0%
same,%Inh,CDKL1,30%
COc1ccc(-c2nc3n(c2-c2ccncc2)CCC3)cc1 [SKF-104493],%Inh,CAMK2D,0%
same,%Inh,CAMK2G; 1 µM,0% and 2%
same,%Inh,CAMK4,0%
same,%Inh,CAMKK1,0%
same,%Inh,CAMKK2,0%
same,%Inh,CASK,0%
same,%Inh,CDC2L1,0%
same,%Inh,CDC2L2; 1 µM,6% and 13%
same,%Inh,CDC2L5; 1 µM,18% and 0%
same,%Inh,CDK11; 1 µM,5% and 7%
same,%Inh,CDK2,0%
same,%Inh,CDK3; 1 µM,0% and 4%
same,%Inh,CDK4-cyclinD1,0%
same,%Inh,CDK4-cyclinD3,0%
same,%Inh,CDK4; 1 µM,44% and 0%
same,%Inh,CDK5,0%
same,%Inh,CDK7; 1 µM,15% and 6%
same,%Inh,CDK8; 1 µM,5% and 9%
same,%Inh,CDK9,0%
same,%Inh,CDKL1; 1 µM,11% and 6%
Cn1ccc2ncnc(Oc3ccc(NC(=O)Nc4cccnc4)c(Cl)c3)c21,%Inh,CAMK2D,19%
same,%Inh,CAMK2G,19%
same,%Inh,CAMK4,0%
same,%Inh,CAMKK1,20%
same,%Inh,CAMKK2,11%
same,%Inh,CASK,0%
same,%Inh,CDC2L1,9%
same,%Inh,CDC2L2,0%
same,%Inh,CDC2L5,10%
same,%Inh,CDK11,0%
same,%Inh,CDK2,0%
same,%Inh,CDK3,0%
same,%Inh,CDK4-cyclinD1,0%
same,%Inh,CDK4-cyclinD3,0%
same,%Inh,CDK4,0%
same,%Inh,CDK5,4%
same,%Inh,CDK7,7%
same,%Inh,CDK8,0%
same,%Inh,CDK9,2%
same,%Inh,CDKL1,8%
Cc1ccc(O)cc1Nc1cc(C(F)(F)F)nc2ccc(-c3ccncc3)cc12 [GW630823],%Inh,CAMK2D,2%
same,%Inh,CAMK2G,16%
same,%Inh,CAMK4,0%
same,%Inh,CAMKK1,11%
same,%Inh,CAMKK2,16%
same,%Inh,CASK,1%
same,%Inh,CDC2L1,17%
same,%Inh,CDC2L2,0%
same,%Inh,CDC2L5,0%
same,%Inh,CDK11,0%
same,%Inh,CDK2,5%
same,%Inh,CDK3,0%
same,%Inh,CDK4-cyclinD1,0%
same,%Inh,CDK4-cyclinD3,0%
same,%Inh,CDK4,0%
same,%Inh,CDK5,0%
same,%Inh,CDK7,0%
same,%Inh,CDK8,0%
same,%Inh,CDK9,5%
same,%Inh,CDKL1,20%
